Screening results: PubChem, National Center for Advancing Translational Sciences (NCATS)
The list is not random: actives were taken first. Their share in the collection is about 2.4%.
FEN1 inh: inhibitors of human flap endonuclease 1. Potency, µM (series often up to 114 µM), without a hit: at the highest dose activity change, negative = inhibition, hits mostly inhibitors. Recombinant FEN1 flap cleavage, fluorescence, 15 min. 0.35% of 390,000 active; further: on the % scale 0 is the no-effect control and ±100 the full control effect; nearly all actives have a fitted effect of over 65% in size
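Recombinant FEN1 (10 nM) was preincubated with pin-transferred compounds for 15 min at room temperature, then flap DNA substrate (50 nM final) was added. Plates were read at 0 and 15 min, and normalized concentration–response data were fitted to a four-parameter Hill equation.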
TDP1 inh: TDP1 (human) enzyme inhibition; Q9NUW8; recombinant TDP1, AlphaScreen DNA substrate cleavage; Potency, µM (doses to about 130 µM), for the others: at the top dose activity change, negative = inhibition, hits mostly inhibitors; 0.28% of 350,000 active; further: on the % scale 0 is the no-effect control and ±100 the full control effect; nearly all actives have a fitted effect of over 40% in size
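E. coli-derived human Tdp1, 1 nM final. Cpd preinc 15 min RT; substrate 15 nM final, 5 min RT; AS bead mix 10 ug/ml final, 10 min RT. Signal loss = tyrosine-FITC cleavage. No-enzyme wells = max signal.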
POLI inh: inhibitors of human DNA polymerase iota; Pol iota fluorescent replication assay, 10 min; Potency, µM (doses to about 115 µM), inactives show top-dose activity, negative = inhibition, hits mostly inhibitors; Q9UNA4; 1% of 390,000 active; AID 588590
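Fluorescent replication assay read twice, at 0 min and 10 min after adding 50 nM (final) substrate. Enzyme (10 nM) and compounds were first incubated 15 min at room temperature; enzyme-free buffer wells were negative controls.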
POLB inh: DNA polymerase beta (human) inhibition; P06746; Potency, µM (titrated, usually from 114 µM), for inactives: at the highest dose activity change, negative = inhibition, hits mostly inhibitors; Pol beta primer extension/strand displacement, fluorescence kinetic; 1.3% of 340,000 active; further: on the % scale 0 is the no-effect control and ±100 the full control effect
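Homogeneous kinetic assay of primer extension and strand displacement by 10 nM Pol beta, preincubated 15 min at room temperature with compound before 50 nM substrate (final) was added. Read at 0 and 10 min; four-parameter Hill fit.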
POLK inh: blocks human DNA polymerase kappa activity | Potency, µM (series often up to 107 µM), without a hit: at the top dose activity, negative = inhibition, usual class: inhibitors | 0.53% of 400,000 active | Q9UBT6 | purified Pol kappa, fluorescent DNA synthesis assay, 10 min | AID 588579; further: on the % scale 0 is the no-effect control and ±100 the full control effect
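Kinetic fluorescence readout at 0 and 10 min followed reaction start with substrate at 50 nM final. Beforehand, enzyme (10 nM Pol kappa) stood 15 min with compound at room temperature; buffer-only wells were negative controls.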
POLH inh: DNA polymerase eta (human) inhibition. Q9Y253. recombinant Pol eta, fluorescent DNA replication assay. Potency, µM (titrated, usually from 114 µM), for the others: top-dose activity change, negative = inhibition, hits mostly inhibitors. 1.2% of 390,000 active. AID 588591; further: on the % scale 0 is the no-effect control and ±100 the full control effect
Target sequence (Q9Y253 whole entry, looked up): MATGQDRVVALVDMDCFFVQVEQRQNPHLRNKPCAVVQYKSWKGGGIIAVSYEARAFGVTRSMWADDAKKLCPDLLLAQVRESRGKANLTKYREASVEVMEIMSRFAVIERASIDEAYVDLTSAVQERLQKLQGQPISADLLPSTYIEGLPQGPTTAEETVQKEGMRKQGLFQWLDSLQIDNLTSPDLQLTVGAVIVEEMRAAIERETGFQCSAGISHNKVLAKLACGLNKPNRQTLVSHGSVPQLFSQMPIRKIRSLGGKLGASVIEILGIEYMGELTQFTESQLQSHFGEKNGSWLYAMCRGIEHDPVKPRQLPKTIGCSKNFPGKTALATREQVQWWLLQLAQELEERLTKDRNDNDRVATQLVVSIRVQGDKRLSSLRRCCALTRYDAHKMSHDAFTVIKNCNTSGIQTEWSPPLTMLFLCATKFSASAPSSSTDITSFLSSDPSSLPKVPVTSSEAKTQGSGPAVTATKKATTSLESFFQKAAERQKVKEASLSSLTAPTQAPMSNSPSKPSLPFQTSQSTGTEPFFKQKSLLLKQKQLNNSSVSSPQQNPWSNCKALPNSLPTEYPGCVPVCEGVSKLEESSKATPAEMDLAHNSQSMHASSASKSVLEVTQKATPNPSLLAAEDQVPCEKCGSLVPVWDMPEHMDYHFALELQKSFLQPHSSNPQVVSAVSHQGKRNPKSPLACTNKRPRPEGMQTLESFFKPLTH
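Pol eta at 10 nM preincubated with compounds 15 min at room temperature; reaction started with fluorescent substrate (50 nM final) and read kinetically at 0 and 10 min.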
An asterisk follows results filed as active; [ ] = remark or other dose. The call rests on the fitted dose curve; in most records, active means well fitted curve in the direction sought with a large enough effect; inconclusive means small, poorly fitted or top-dose-only effect, or another doubt; inactive means no such curve, though single readings can be large; an effect the other way counts as inactive or inconclusive. Potency means the concentration at half of the fitted maximal effect.

Results for CC1=CC(=O)CC2C1(C)CCC(C)C2(C)CCC(C)CC(=O)O (stereo unspecified) ?
FEN1 inh: -5.0%; POLI inh: 89.1µM*; POLB inh: 44.7µM*; POLK inh: -28.1%; POLH inh: 79.4µM*

What do the screens show for `COc1cccc(-c2nc3c(c(C)nn3-c3ccccc3)c3cc(OC)c(OC)cc23)c1`?
FEN1 inh: -14.0%; TDP1 inh: -9.3%[12.3 µM]; POLI inh: -17.8%; POLB inh: 34.4%; POLK inh: -8.5%; POLH inh: -11.3%

What do the screens show for `CCn1c(CSc2nnc3ccccn23)nc2cc(C(=O)O)ccc21`?
FEN1 inh: 50.1µM*; TDP1 inh: 2.0%; POLI inh: -19.7%; POLB inh: inconclusive; POLK inh: -9.4%; POLH inh: inconclusive

Results for COc1ccc(N(CC(=O)Nc2cc(OC)cc(OC)c2)S(=O)(=O)c2c(C)noc2C)cc1 ?
FEN1 inh: -10.1%; TDP1 inh: 2.3%; POLI inh: 89.1µM*; POLB inh: 0.0%; POLK inh: -28.2%; POLH inh: -19.9%

How did CSCCC(NS(=O)(=O)c1ccc(C)cc1)C(=O)N1CCN(S(=O)(=O)c2ccc(F)cc2)CC1 (stereo unspecified) do in these assays?
FEN1 inh: -1.4%; TDP1 inh: 0.5%; POLI inh: 22.0%; POLK inh: -24.8%; POLH inh: -13.0%

How did O=C(NCc1ccco1)c1ccc(S(=O)(=O)N2CCOCC2)cc1 do in these assays?
FEN1 inh: -1.4%; POLI inh: 15.8µM*; POLB inh: 35.5µM*; POLK inh: inconclusive; POLH inh: inconclusive

What do the screens show for `O=C(O)CC(NC(=O)c1ccco1)c1ccco1` (stereo unspecified)?
FEN1 inh: 2.2%; TDP1 inh: -12.8%; POLI inh: -9.5%; POLB inh: 79.4µM*; POLK inh: -10.1%; POLH inh: inconclusive

How did CC(C)c1nc2ccc(C(=O)Nc3ccccc3F)cc2o1 do in these assays?
FEN1 inh: -2.2%; TDP1 inh: 0.6%; POLI inh: 26.4%; POLB inh: 12.9%; POLK inh: -14.9%[60.1 µM]; POLH inh: -20.8%

Results for O=C(O)C(c1ccccc1)N1C(=O)/C(=C/c2cccs2)SC1=S (stereo unspecified) ?
FEN1 inh: 2.9%; TDP1 inh: 3.8%; POLI inh: inconclusive; POLB inh: 0.8%; POLK inh: 0.3%; POLH inh: -7.8%

How did C=CCOc1c(Cl)cc(CNc2ccc(C)c(Cl)c2)cc1OC do in these assays?
TDP1 inh: -0.9%; POLB inh: 20.7%

What do the screens show for `Cc1occc1-c1nnc(SCc2cc(=O)n3cc(Br)ccc3n2)n1C`?
FEN1 inh: -2.7%; TDP1 inh: -12.2%; POLI inh: inconclusive; POLB inh: 44.7µM*; POLK inh: -44.8%; POLH inh: inconclusive

Results for O=C(CN1C(=O)S/C(=C\c2ccc(-c3cc(C(=O)O)ccc3Cl)o2)C1=O)Nc1ccc2c(c1)OCO2 ?
TDP1 inh: 7.94µM*; POLB inh: inconclusive

Results for Cc1cc(C)cc(OCC(=O)NCc2nc(-c3ccccc3)no2)c1 ?
FEN1 inh: -5.1%; TDP1 inh: -8.8%; POLI inh: 89.1µM*; POLB inh: -29.5%; POLK inh: -10.3%; POLH inh: -7.7%

How did CCc1cccc2sc(N(CCCN3CCOCC3)C(=O)CS(=O)(=O)c3ccccc3)nc12 do in these assays?
FEN1 inh: -33.5%; TDP1 inh: 1.2%; POLI inh: 89.1µM*; POLK inh: -38.5%; POLH inh: -26.8%

What do the screens show for `COc1ccc(OC)c(S(=O)(=O)CC(=O)c2cc3ccc(OC)cc3oc2=O)c1`?
FEN1 inh: 3.9%; TDP1 inh: 4.8%; POLI inh: 19.8%; POLB inh: inconclusive; POLK inh: 4.2%; POLH inh: -7.1%

How did Cc1cc2c(s1)c1cnn(Cc3ccc(F)cc3)c(=O)c1n2C do in these assays?
TDP1 inh: 50.1µM*

What do the screens show for `O=C(CCC1N=C2c3ccccc3N=C(SCc3ccccc3F)N2C1=O)NCc1ccc(F)cc1` (stereo unspecified)?
FEN1 inh: -13.2%; TDP1 inh: 1.5%; POLI inh: 5.1%; POLB inh: 7.3%; POLK inh: -0.3%[60.1 µM]; POLH inh: -0.2%

Results for COc1ccc(C(=O)CC(=O)c2ccc(C(C)(C)C)cc2)cc1 ?
FEN1 inh: -28.8%; TDP1 inh: 20µM*; POLI inh: 0.0%; POLK inh: inconclusive; POLH inh: -14.8%

How did Cc1c2cc[n+](CCN3CCCCC3)cc2c(C)c2c1[nH]c1ccc(O)cc12 do in these assays?
FEN1 inh: 12.6µM*; POLI inh: 25.1µM*; POLK inh: 35.5µM*; POLH inh: 2.82µM*

Results for COc1ccc(CC(=O)N2CCCc3ccccc32)cc1OC ?
FEN1 inh: 4.4%; TDP1 inh: 1.1%; POLI inh: 89.1µM*; POLB inh: -16.9%; POLK inh: -13.3%; POLH inh: -5.3%

What do the screens show for `COc1ccc(/C=N/NC(=O)c2ccc(Cl)cc2)cc1Cn1cc(Cl)cn1`?
FEN1 inh: -18.9%; TDP1 inh: 2.3%; POLI inh: 79.4µM*; POLB inh: 20µM*; POLK inh: inconclusive; POLH inh: -19.9%

What do the screens show for `Cc1c([N+](=O)[O-])cc(C(=O)Oc2ccc(Br)cc2C(=S)N2CCCCC2)cc1[N+](=O)[O-]`?
FEN1 inh: -0.6%; TDP1 inh: 5.7%; POLI inh: 89.1µM*; POLB inh: 4.9%; POLK inh: -13.2%; POLH inh: inconclusive

How did Cc1cccc(N=C2NC(=O)S/C2=C\c2ccco2)c1 do in these assays?
FEN1 inh: -26.5%; TDP1 inh: 0.0%; POLI inh: 35.5µM*; POLB inh: inconclusive; POLK inh: 79.4µM*; POLH inh: inconclusive

Results for CCOC(=O)c1ccc(CC(=O)c2ccc(O)c(O)c2O)o1 ?
FEN1 inh: 14.1µM*; POLI inh: 1µM*; POLB inh: 1.12µM*; POLK inh: 1.58µM*; POLH inh: inconclusive

How did CC(=O)N/C(=C/c1ccccc1)c1ccncc1 do in these assays?
FEN1 inh: 14.6%; POLI inh: 28.0%; POLK inh: 3.5%

How did COc1cc(NC(=O)c2ccnc(N)c2)cc(C(=O)Nc2cccc(C(F)(F)F)c2)c1 do in these assays?
FEN1 inh: inconclusive; TDP1 inh: -2.4%; POLI inh: inconclusive; POLB inh: -0.1%; POLK inh: -2.6%; POLH inh: -11.7%
